TrxR1 substrate: rat thioredoxin reductase 1 substrate activity. O89049. purified TrxR1 substrate turnover, NADPH consumption readout. Potency, µM (series often up to 114 µM), inactives show at the top dose activity change, negative = substrate turnover. actives 0.01% (n = 390,000). AID 588456; further: on the % scale 0 is the no-effect control and ±100 the full control effect; nearly all actives have a fitted effect of over 50% in size
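Rat TrxR1, dispensed at 90 nM, was prereduced with 400 uM NADPH (final) for 5 min at ~22 deg C, then incubated with compound 15 min before 400 uM selenite. A first-read NADPH fluorescence drop versus no-compound background flagged substrates.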
A549 viability: kills or reduces viability of A549 cells in Nrf2 counter-screen | A549 ARE-Fluc cells, CellTiter-Fluor viability, 18-24 h | Potency, µM (series often up to 46 µM), for inactives: at the highest dose activity change, negative = cytotoxicity, most hits filed as inhibitors | actives 0.16% (n = 390,000) | AID 504648; further: on the % scale 0 is the no-effect control and ±100 the full control effect
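A549 ARE-Fluc cells in 5% FBS OPTI-MEM, 5000 cells/well, rested 2 h then exposed to compounds in concentration-response for 18-24 h at 37 °C. Viability by CellTiter-Fluor fluorescence (Ex 405/Em 525) after 30 min; luciferase luminescence (BugLite, 15 min, RT) read afterwards.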
GALK inh: galactokinase (human) inhibition; Purified GALK, Kinase-Glo residual ATP luminescence; AID 1868; actives 0.007% (n = 270,000); Potency, µM (series often up to 57.5 µM), without a hit: at the highest dose activity change, negative = inhibition, most hits filed as inhibitors; further: on the % scale 0 is the no-effect control and ±100 the full control effect
Target sequence (P51570 whole entry, looked up): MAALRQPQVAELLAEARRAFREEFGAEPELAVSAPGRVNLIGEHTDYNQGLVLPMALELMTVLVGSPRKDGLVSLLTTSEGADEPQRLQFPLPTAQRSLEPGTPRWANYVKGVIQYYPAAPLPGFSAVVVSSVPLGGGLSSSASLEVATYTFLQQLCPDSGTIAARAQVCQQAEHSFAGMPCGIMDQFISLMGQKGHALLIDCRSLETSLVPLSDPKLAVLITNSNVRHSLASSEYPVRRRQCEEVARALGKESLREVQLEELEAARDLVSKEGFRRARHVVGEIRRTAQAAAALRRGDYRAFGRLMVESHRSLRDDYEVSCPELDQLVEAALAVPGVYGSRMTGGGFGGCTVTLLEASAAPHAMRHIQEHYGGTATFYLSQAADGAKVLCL
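Luminescence from leftover ATP (Ultra-Glo luciferase/luciferin) served as read-out after a 1 h room-temperature reaction of 5 nM GALK with 35 uM ATP and 100 uM galactose.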
Nrf2 block: Nrf2 pathway inhibition | A549 ARE-Fluc reporter, luciferase luminescence, 18-24 h | actives 2.1% (n = 360,000) | Potency, µM (top dose mostly 46 µM), without a hit: at the highest dose activity change, negative = inhibition, hits mostly inhibitors; further: on the % scale 0 is the no-effect control and ±100 the full control effect; nearly all actives have a fitted effect of over 60% in size
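Reporter: ARE-Fluc in A549. Exposure: 18-24 h, 37 °C, 5% CO2, 5% FBS OPTI-MEM. Readouts: fluorescent cytotoxicity (CellTiter-Fluor), then luminescent Nrf2 signal after BugLite.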
rTrxR1 inhibitor: inhibitors of rat thioredoxin reductase 1; O89049; recombinant rTrxR1, NADPH fluorescence consumption, selenite substrate; Potency, µM (titrated, usually from 114 µM), for inactives: at the highest dose activity change, negative = inhibition, usual class: inhibitors; actives 1% (n = 390,000); further: on the % scale 0 is the no-effect control and ±100 the full control effect; nearly all actives have a fitted effect of over 65% in size
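Rat TrxR1 (90 nM in the dispensed reagent) was pre-reduced with 400 uM NADPH for 5 min at room temperature, then incubated with compound for 15 min. After 400 uM selenite was added, NADPH fluorescence (Ex 340/Em 450 nm) was followed for 8 min.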
Nrf2 activator: Nrf2 pathway activation; AREc32 ARE-luciferase reporter (MCF7-derived line), luminescence, 24 h; Potency, µM (titrated, usually from 46.1 µM), inactives show at the highest dose activation, most hits filed as activators; actives 0.31% (n = 410,000); AID 624171; further: % of control where 0% means no effect; nearly all actives have a fitted effect of over 65% in size
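Luciferase luminescence (Steady-Glo, 30 min at room temperature) served as the read-out of ARE activation in AREc32 cells treated with compounds for 24 hr at 37 deg C.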
An asterisk follows results filed as active; ? = inconclusive; / = no result shown; [ ] = dose if it differs, or a comment. A selection: hits, their analogues and other compounds. The true share with any hit is near 3%. The call rests on the fitted dose curve; in most records, active means well fitted curve in the direction sought with a large enough effect; inconclusive means small, poorly fitted or top-dose-only effect, or another doubt; inactive means no such curve, though single readings can be large; an effect the other way counts as inactive or inconclusive. Potency means the concentration at half of the fitted maximal effect.

SMILES	TrxR1 substrate	A549 viability	GALK inh	Nrf2 block	rTrxR1 inhibitor	Nrf2 activator
Cc1nc2ccn(Cc3cccnc3)c(=O)c2cc1C(=O)Nc1ccc(OC(F)(F)F)cc1	2.8%[57.1 µM]	0.7%	/	-28.9%	15.6%[57.1 µM]	8.6%
Cc1ccc(C)c(Nc2nnc(-c3ccc(C)c(S(=O)(=O)NCC4CCCO4)c3)c3ccccc23)c1 (centres undefined)	8.8%	-11.8%	/	23.1µM*	20.3%	5.0%
CCN(c1ccccc1)S(=O)(=O)c1ccc(NC(=O)c2cc(=O)c3cc(C)c(C)cc3o2)cc1	7.5%	-7.3%	/	7.9%	28.5%	-0.7%
COC(=O)C1=C(C)N(c2ccc(C(=O)OC)cc2)C(=O)C1	7.3%[57.1 µM]	-7.5%	-0.3%	-13.3%	-25.8%[57.1 µM]	2.6%
CCc1nnc(NC(=O)CSc2ccc(-c3ccco3)nn2)s1	6.4%	-6.2%	-1.6%	12.4%	14.4%[57.1 µM]	-0.2%
O=C(c1ccco1)N1CCc2ccccc21	1.7%	-4.4%	1.1%	?	12.0%	?
Cc1cccc(Cn2c(SCc3ccc(C(=O)NCc4cccs4)cc3)nc3ccncc32)c1	2.8%	-16.9%	/	?	7.5%	6.9%
CCN(CC)c1ccc2c(c1)oc(=O)c1c(Cl)cc(=O)oc12	3.7%	?	-12.6%	16.3%	35.5µM*	8.91µM*
Cc1cccc(Oc2cc([N+](=O)[O-])cc3c2C(=O)Nc2ccccc2O3)c1	-1.0%	-12.7%	/	16.4µM*	5.8%	7.2%
O=C(COc1ncnc2ccccc12)Nc1cccc(S(=O)(=O)N2CCOCC2)c1	-8.3%	-3.3%	0.0%	4.5%	-11.3%	-0.1%
O=C(Nc1ccc(F)cc1)c1ccc(Br)c(S(=O)(=O)N2CCOCC2)c1	-6.8%[57.1 µM]	-16.5%	-1.4%	14.6µM*	-8.9%[57.1 µM]	3.3%
COc1ccc(-n2sc3c(c2=S)-c2cc(OC)ccc2NC3(C)C)cc1	4.1%[57.1 µM]	-17.8%	-0.5%	20.6µM*	-2.7%[57.1 µM]	2.0%
COc1ccc(C2Nc3ccccc3C(=O)N2Cc2ccccc2)cc1Oc1ccc(NC(C)=O)cc1 (centres undefined)	/	-11.2%	/	?	/	/
O=C1CN(C(=O)COC(=O)/C=C/c2ccc(OC(F)F)cc2)c2ccccc2N1	2.8%	1.3%	0.1%	?	4.3%	4.3%
COc1ccc(-c2nc(NC(=O)c3ccc(OCC(=O)Nc4ccc(F)cc4)c(OC)c3)sc2C)cc1	35.0%	?	-0.4%	14.6µM*	-9.0%	0.0%
O=C(CCNc1ccc(Br)cc1)c1cccc([N+](=O)[O-])c1	-4.6%	1.6%	-0.7%	1.8%	15.8µM*	?
COc1cc(CNC(=O)c2ccc(NC(=O)N3CCCCc4ccccc43)cc2)cc(OC)c1OC	0.0%[57.1 µM]	-4.9%	/	?	0.2%[57.1 µM]	0.8%
O=C(/C=C/c1ccco1)N1CCc2ccccc21	-12.0%	0.1%	-2.0%	?	56.2µM*	?
Cc1cccc(C)c1OCCCCn1c(C2CC(=O)N(c3ccc(F)cc3)C2)nc2ccccc21 (centres undefined)	-6.6%	?	/	20.6µM*	7.6%	-0.3%
CC(C)(C)NC(=O)C(c1ccc(-c2ccccc2)cc1)N(C[C@H]1CC[C@@H]([C@@H]2CC[C@H](CO)O2)O1)C(=O)c1cccc(Cl)c1 (some centres undefined)	-5.6%	?	/	23.1µM*	-6.2%	-0.1%
COc1cc(/C=C/C(=O)OCC(=O)N2CC(=O)Nc3ccccc32)ccc1O	-0.9%	7.3%	-1.5%	14.5%	-5.0%	4.3%
CC1=C(c2ccc(C(C)C)cc2)S(=O)(=O)NC1=NCc1ccc(Cl)cc1	-1.4%	16.2%	/	9.5%	3.5%	-0.6%
Cc1ccccc1-c1nc(C(=O)NCC2CCCO2)cc2c1[nH]c1ccccc12 (centres undefined)	32.5%	-9.8%	/	23.1µM*	48.6%	3.4%
CCOc1ccc(C(=O)n2cnnc2N)cc1	-2.8%	0.8%	0.0%	13µM*	0.2%	0.3%
CC(=O)OCC1=C(C(=O)O)N2C(=O)[C@@H](NC(=O)Cc3ccccc3)[C@H]2SC1	4.8%[57.1 µM]	3.8%	/	3.9%	?	2.8%
SMILES	TrxR1 substrate	A549 viability	GALK inh	Nrf2 block	rTrxR1 inhibitor	Nrf2 activator
O=C(Nc1ccc(Br)cc1)c1ccc(F)c(S(=O)(=O)N2CCN(c3ccccn3)CC2)c1	0.0%	-8.9%	2.1%	23.1µM*	31.5%	2.7%
COc1ccc(NC(=O)CSc2nc(-c3cc(OC)c(OC)c(OC)c3)[nH]c2-c2ccc(F)cc2)cc1	-10.7%	?	/	?	-10.6%	0.5%
Cc1ccnc(N(C(=O)c2cccs2)C(=O)c2cccs2)c1	4.0%	0.3%	4.1%	5.0%	21.8%	10µM*
c1ccc2c(c1)[nH]c1c(N3CCCC3)ncnc12	0.6%[57.1 µM]	-9.1%	-4.7%	/	9.7%[57.1 µM]	4.6%
Cc1nc(-c2ccc(S(=O)(=O)Nc3ccc(Cl)c(C(F)(F)F)c3)cc2)co1	0.8%[57.1 µM]	16.9%	/	/	19.3%[57.1 µM]	3.8%
Brc1ccc2[nH]c3c(N4CCc5ccccc5C4)ncnc3c2c1	-4.3%	-13.4%	-0.2%	9.2µM*	-19.8%	3.0%
CC(C)(C)n1ncc2c(=O)n(Cc3ccccc3-c3ccccc3)cnc21	-2.1%	/	/	/	11.2%	/
O=C1C(NS(=O)(=O)c2cccs2)=C(N2CCN(c3cccc(C(F)(F)F)c3)CC2)C(=O)c2ccccc21	-10.1%	?	0.5%	20.6µM*	?	21.5%
Cc1ccc(CNc2ncccc2-c2nc(-c3ccc(Cl)cc3)no2)cc1	-1.3%	14.6%	/	12.1%	12.2%	8.3%
Cc1ccc(C)c(C(=O)COc2ccccc2[N+](=O)[O-])c1	-13.1%	11.7%	0.2%	-3.7%	-16.3%	22.4µM*
COc1ccc(Cl)c(Cn2cnc3c(cnn3C(C)(C)C)c2=O)c1F	4.6%	/	/	/	3.5%	/
COC(=O)N1C(=O)[C@@](c2ccccc2)(C2CCCC2)N1C(=O)OC	-6.1%	-15.4%	/	-1.7%	8.91µM*	7.9%
CN(C)C(=O)COc1ccc2ccc(=O)oc2c1	40.9%[57.1 µM]	-1.1%	-1.8%	8.6%	17.4%[57.1 µM]	2.7%
Cc1ccc(NC(=O)[C@@H](c2ccccc2)N2Cc3ccccc3C2=O)cc1	2.4%	-16.2%	/	-15.5%	22.6%	0.2%
O=C(N/N=C/c1ccc([N+](=O)[O-])o1)c1cc(-c2cccc(Br)c2)nc2ccccc12	-6.7%	?	/	12.6µM*	-23.5%	?
CCN1CCN(C(c2ccccc2Cl)c2c(O)cc(C)n(CCOC)c2=O)CC1 (centres undefined)	-2.2%[57.1 µM]	10.6%	/	/	10µM*	3.2%
COc1cc(NC(=O)c2noc3c2CCc2ccccc2-3)cc(OC)c1OC	-6.2%	1.6%	/	?	-5.6%	-0.2%

Screening results from PubChem BioAssay.
